Measured values: the supplement of paper PMC11417369
Over roughly 25,000 sequences, “ln(normalized median fluorescence intensity)” has its median near 9.3; the highest 2% begin near 10. The list comes from a sample in which the highest values are over-represented; it also holds similar and randomly drawn sequences.

Test system: PF3D7_0420300 AP2 domain 1 (GST-tagged)
Assay: gcPBM binding intensity (ln(normalized median fluorescence intensity)); higher = stronger DNA binding
How it was run: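 Alexa488 anti-GST antibody, scanned at 488 nm, detected GST-tagged P. falciparum DNA-binding domains that had been expressed in E. coli and incubated for 1 h on an Agilent 4 × 180k array. The array carried primer-extended double-stranded 36-bp intergenic genomic probes and negative controls. Binding intensity is the highest Masliner-normalised natural-log median intensity across replicate spots of either orientation of each probe.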

Sequence	gcPBM binding intensity (ln)
TAAATAAATAAAAAAACACACATATAAATATAAATA [CACACA_site7815]	9.61
CATGCAAAAAATTCCACACACACACCCACATATAAA [CACACA_site1229]	9.92
AAACATTTACTATATTGTACTTAAGATCTTATCGTA [XGTACX_site3919]	9.06
AAAAAAAACAAATACACACGCACACCGAAAAAAAAA [CACACA_site803]	10
AAAAAAAACAAACACACACACAAATATTTATATATT [CACACA_site436]	10.1
CATATACACGAACACACACACATATAAATAAATATA [CACACA_site6379]	10.1
ATATTATTGTAGAAATGTACATATATATATATATAT [XGTACX_site1882]	9.31
TACCCTGATCGGCATGCATGTAAGTAACAAATATAT [TGCATGCA_site153]	9.22
TTTGTTATGGTTTTCTCACACATATATATATATATA [CACACA_site4617]	9.5
TATATAAATATACACCCACACACATATATATATATA [CACACA_site9247]	9.63
AAAAAACAAAAACACACACACACATATATATATATA [CACACA_site3654]	10.2
ATATTACGCACAAAAAAAAAAAAAAAAAAAAAAAAA [CACACA_negctrl_site941]	8.77
AAATTTTTTAATTTTTCTCATTTAATTTAAAAATTA [GTGCAC_negctrl_site155]	8.88
AAAACACTTATGGATTGTACAATAAAAATTATATTA [XGTACX_site7042]	9.26
TTATTAATTATATATAGTACACATTTCACAGATGGG [XGTACX_site2349]	9.2
ACCACCATATAACATACATGCATCTTTTTTCCCTTC [TGCATGCA_site583]	9.79
CACCCACCCAGACACACACACACAAAAAAAAAAAGA [CACACA_site499]	10.1
TAAAAAAAAAAAAAAACACACATATAAATATTTATA [CACACA_site6702]	9.45
TCCTACATATAAAAATGTACCCATTGTTTTTTTTTT [XGTACX_site7205]	9.11
TATATACACAAACACACACACACATACACCCACATA [CACACA_site8504]	10.3
AACACAGATAAATTAACACACACACCCATATATATA [CACACA_site9310]	10.1
TAAAATAAAACAAACACACACACACCGACACAAAAA [CACACA_site5993]	10.2
AAAAGGAACAGACACACACACATATATAAATATGTA [CACACA_site7656]	9.97
AAAAGTTTTATTTAAATGAATTAATCTTTACTATAT [CACACA_negctrl_site282]	9.07

Sequence	gcPBM binding intensity (ln)
GTAAAAAAATAGCACACACACAAAAACACGCACAAA [CACACA_site6723]	10.2
AAATAAAAAACAGTGGCACACATTATGTATCCACCT [CACACA_site3756]	9.32
TATATATATATATATACACACACACTAATAAAAAAA [CACACA_site8426]	10
TATTAAACTAAATGTAGTACATACACAAAAGAAACC [XGTACX_site606]	9.75
AGAATAAAAAGGAACACACACACACCCATATATATA [CACACA_site3590]	10.1
ATAACAAAATAAAACACACACACAAATGTACATATA [CACACA_site2425]	10.3
ATAATATATAAACACACACACATATATAAATACATT [CACACA_site4466]	10.1
TAATAACTACAAAAAAAAAAGAAAAATAGAAAAAGG [CACACA_negctrl_site1102]	9.55
AGTATATAAAATACTGTATCGATGGGGGAGGGCGCA [CACACA_negctrl_site1612]	10
AACAAATACGGACACACACACACACTAGAAAAAAAA [CACACA_site4442]	10.2
AATAATAAACACAATCAAATAAAATATGAAATATAA [GTGCAC_negctrl_site307]	9.46
TATATATATATATATACACACATATATACCTATATA [CACACA_site6085]	9.31
AAAACAAACAGACACACACACATATTTATATTTATA [CACACA_site7681]	10.1
TTTTTTTTTTTTTTTTGTACATAATAAATGTTCTTA [XGTACX_site6754]	8.64
ATTAAATAAACCATTACACACTTTTATGTTTTGAAA [CACACA_site1143]	9.3
TAGACTCCCAGACACACACACACACCCATATAATAT [CACACA_site593]	10.2
TATACACATAGACACACACACAAAAAAAAAAAAAAA [CACACA_site6338]	9.73
TCATAAATTAAACACACACACACATCTGGATACCCC [CACACA_site9096]	10.3
AAAAAAATAATAAAAAGTACAAAATGTAGAAAATGT [XGTACX_site5018]	9.91
AAAAAAAAAAAACACACACACAAATACAAATACATA [CACACA_site415]	10.2
TTTTTTTTCTATGTGGTGCACATTATTTTTTTTTTT	9.41
CACTAAAAGAAACACACACACACACCCATATATATA [CACACA_site4151]	10.2
TACATACACAAATACACACACAAATACATACACAAA [CACACA_site704]	10.1
AAATATAATAAAATGACACACGCATATATATATATA [CACACA_site8900]	9.38

Sequence	gcPBM binding intensity (ln)
TTTTATGTAATTATTTGTACATATGCCTCTTAAACT [XGTACX_site748]	9.19
AACAAAAAAACAAACACACACACACGCATATTTATA [CACACA_site7680]	10.2
TCTCATAGGAAACACACACACACACCCACATATATA [CACACA_site1738]	10.2
AAAAAAAAAATATACACACACACATACCCATAAATA [CACACA_site5981]	9.99
AAACTTGTAAGAAACACACACACACCCATATATATA [CACACA_site797]	10.1
ATTAATATATTATCATGTACACAAAAATAATTTTAT [XGTACX_site7257]	9.13
CAAGAAAAGAAACACACACACATATATATATATATA [CACACA_site3881]	9.87
AAAAAAAAAAAAAGTACACACTTTTGCGTACAAGTA [CACACA_site5672]	9.32
ATATATATATAATTATATAAAATATATCATATGTTA [XGTACX_negctrl_site47]	9.15
AAAAATGTAAAGTGCGTGCACAAAATATTTGGAAAA	9.27
GATGTGTAAATAAGGATATATAACAATCAACAAAAC [XGTACX_negctrl_site494]	9.72
AAAAAAAAAAAAAAAACACACATACACGCACGCACA [CACACA_site7569]	9.72
TATACAATCTATATAACACACATATTTATATAAAAT [CACACA_site1797]	9.46
AAAAAAAGAAAAAAAACACACACAAATATAAATAAA [CACACA_site8309]	10
CACATACATATATACACACACAAAATAATAAAATAA [CACACA_site2308]	10
TATATACACATATATAAACACACAAAAAAAAAAAAA [CACACA_site8626]	9.6
GCCATTGTACCATCCACACACATATAAATATGTATA [CACACA_site7303]	9.85
AATGGCAAAATAGGCACACACACATATACAGATATA [CACACA_site4726]	10.1
CGTATATATATATACACACACATATATATATGTAAA [CACACA_site195]	9.69
ATTTGGCAGAAACACACACACACACCCACCCACATA [CACACA_site589]	10.4
ATGTAATATATTATATGTACATATTTTTATGTAGAT [XGTACX_site5945]	9.2
CTATATGTATAAAGTTGTACAGTTTTTCAAAGTTAA [XGTACX_site6652]	9.03
ATTAAATAAAAAAACACACACATATATACATATATA [CACACA_site3445]	9.89
TAAATATCAAGACACACACACAAAAGTGAATAAATA [CACACA_site7723]	9.9

Sequence	gcPBM binding intensity (ln)
AAAAAAAAAAAAAAAACACACACATACACCCAAAAA [CACACA_site7910]	9.69
AACTTGTATATATACACACACACACTGTCTTTTTTT [CACACA_site1963]	10.2
CAAGCACAGAAACACACACACACACCGACACAGACA [CACACA_site4359]	10.2
CTCTTGTCATTTTGCACACACACATGTATAGGTTAT [CACACA_site3057]	10.2
AAAAGAAAAAGAAAAACACACATAAATATAAATATA [CACACA_site1879]	9.59
AAAAAGAAAAAACTTACACACATATATACACCCATG [CACACA_site8079]	10.1
AATACTTACCAAAATACACACACACCCAAAATATAT [CACACA_site8559]	10.1
TATTCCCCCAAACACACACACACACCCACATACCAC [CACACA_site2304]	10.3
AAAAAAAACGGACACACACACATAAATATATATAAA [CACACA_site4260]	10.3
AAAAAAAACAGACACACACACATAAATATAAATAAA [CACACA_site6214]	9.96
TGATGATATAAAAACACACACATATAATATAATACT [CACACA_site1208]	10
AGTATTCACTTAATATGTACATATTTATTATAAGAG [XGTACX_site3434]	9.11
AACAACTATTACTGCACACATTCTTACACTATATAA [CACACA_site654]	9.75
CCTAAATAAATGGACACACACATATATATATATATA [CACACA_site1439]	9.49
CACAAAAATAGACACACACACATATAAATAAATATA [CACACA_site6598]	10
AAAGAATAATTAAATACACACATATTGCAGTAAAAA [CACACA_site7201]	9.69
CAGACGCACGTATTTGCACACATTGCCACGTAATTA [CACACA_site3349]	9.42
AAAAAAATTCTTGGCGCACACACTTTAAAAATTAAA [CACACA_site597]	9.24
TTGTTAATAAAAATATTGGAAAGTTTATAAAATTTT [CACACA_negctrl_site1487]	8.9
CATACAGATGGACACACACACACACCCACAGACAAA [CACACA_site4431]	10.1
AAAAAACACAGACACACACACATATACATACATACA [CACACA_site2666]	10.2
